Assay results taken from PubChem BioAssay.
Activity calls are given as the source filed them.

Assays:
[1] = optical density shifts of acrAB sulA E. coli – strain DRC41, OD650, 48 h, E. coli filamentation inducer project, primary screen (AID 1152); conditions: higher = more signal, called active from +8 up or from −8 down;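 note: E. coli MC1000 strain DRC41 lacking acrAB efflux pump and sulA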
[2] = probe aLefty1 binding on compound microarray – biochemical, small-molecule microarray, 635/667 nm fluorescence, primary screen (AID 1153); conditions: higher = more signal;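 note: score merges spot fluorescence with signal-to-noise ratio from the scanned slide images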
[3] = plasmodial surface anion channel blockers, osmotic lysis – cell-based, P. falciparum Indochina, OD700, 1 h, primary screen (AID 1154); conditions: P. falciparum Indochina infected RBC osmotic lysis, higher = more signal, called active from +8 up or from −8 down
[4] = plasmodial surface anion channel blockers, osmotic lysis – cell-based, P. falciparum Indochina, OD700, 2 h, primary screen (AID 1155);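 note: lysis reports solute entry through the parasite surface anion channel PSAC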; conditions: P. falciparum Indochina infected erythrocytes, higher = more signal, called active from +8 up or from −8 down
[5] = changes in parasitized red cell lysis, either direction – P. falciparum Indochina, OD700, 3 h, PSAC antagonist project, primary screen (AID 1156); conditions: P. falciparum-infected erythrocytes, osmotic lysis, higher = more signal, called active from +8 up or from −8 down
[6] = plasmodial surface anion channel blockers, osmotic lysis – cell-based, P. falciparum Indochina, OD700, 18 h, primary screen (AID 1157); conditions: P. falciparum Indochina infected erythrocytes, osmotic lysis OD700, 18 h; higher = more signal, called active from +8 up or from −8 down
[7] = S6 kinase pathway phospho-S6 level changes – cell-based, A549, cytoblot, luminescence, serum-stimulated, primary screen (AID 1158); conditions: 5 h, higher = more signal;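 note: serum-stimulated A549 lung adenocarcinoma cells; signal is phosphorylated S6 detected by cytoblot immunostaining with HRP secondary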
[8] = molecular target: NADPH oxidase 2 (Homo sapiens) (UniProt P04839); assay: compounds shifting NOX2 Amplex Red fluorescence – cell-based, HEK293-NOX2, PMA-stimulated, NOX inhibitor project, primary screen (AID 1159); conditions: 45 min, higher = more signal, called active from +8 up or from −8 down; note: test concentration not given here
[9] = molecular target: NADPH oxidase 4 (Homo sapiens) (UniProt Q9NPH5); assay: compounds shifting NOX4 Amplex Red fluorescence – cell-based, HEK293-NOX4, tetracycline-induced, NOX inhibitor project, primary screen (AID 1160); conditions: HEK293-NOX4, Amplex Red H2O2 fluorescence, 45 min; higher = more signal, called active from +8 up or from −8 down
[10] = molecular target: NADPH oxidase 5 (Homo sapiens) (UniProt Q96PH1); assay: compounds shifting NOX5 Amplex Red fluorescence – cell-based, HEK293-NOX5, NOX inhibitor project, primary screen (AID 1161); conditions: HEK293-NOX5, ionomycin, 45 min, higher = more signal
[11] = compound effects on lung adenocarcinoma cell viability – A549, calcein-AM fluorescence, 48 h, basal, profiling panel (AID 1162); conditions: higher = more signal; note: test concentration not given here
[12] = compound effects on differentiated 3T3-L1 adipocyte viability – cell-based, 3T3-L1 adipocytes, calcein-AM fluorescence, 48 h, basal, profiling panel (AID 1163); conditions: 3T3-L1 adipocytes viability, higher = more signal; note: test concentration not given here
[13] = compound effects on hepatocellular carcinoma cell viability – HepG2, calcein-AM fluorescence, 48 h, basal, profiling panel (AID 1164); conditions: higher = more signal; note: test concentration not given here
[14] = compound effects on multiple myeloma cell viability – MM1S, calcein-AM fluorescence, 48 h, basal, profiling panel (AID 1165); conditions: higher = more signal; note: test concentration not given here
[15] = calcein-AM signal in unstimulated myeloma cells – cell-based, calcein-AM fluorescence, 48 h, PK04 Diversity Set, profiling panel (AID 1166); conditions: RPMI8226 myeloma viability, higher = more signal;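 note: cells grown under basal conditions without added stimulus; test concentration not given here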
[16] = JC-1 mitochondrial signal, unstimulated HepG2 cells – cell-based, JC-1 fluorescence, 24 h, 100 nL compound, profiling panel (AID 1167); conditions: HepG2 mitochondrial potential, higher = more signal; note: test concentration not given here
[17] = JC-1 mitochondrial signal, unstimulated adipocytes – cell-based, JC-1 fluorescence, 3T3-L1 adipocytes, 24 h, 100 nL compound, profiling panel (AID 1168); conditions: JC-1 mitochondrial fluorescence, higher = more signal, called active from +8 up or from −8 down; note: test concentration not given here
[18] = JC-1 mitochondrial signal, unstimulated myeloma cells – cell-based, JC-1 fluorescence, RPMI8226, 24 h, 100 nL compound, profiling panel (AID 1169); conditions: JC-1 mitochondrial potential fluorescence, higher = more signal; note: test concentration not given here
[19] = JC-1 mitochondrial signal, unstimulated MM1S myeloma – cell-based, JC-1 fluorescence, 24 h, 100 nL compound, profiling panel (AID 1170); conditions: MM1S mitochondrial potential, higher = more signal; note: test concentration not given here
[20] = resazurin metabolic signal in A549 cells – cell-based, resazurin fluorescence, 24 h, PK04 Diversity Set, profiling panel (AID 1171); conditions: A549 viability, higher = more signal, called active from +8 up or from −8 down; note: test concentration not given here

Chain of NADPH oxidase 4 (Homo sapiens) (Q9NPH5 whole entry, looked up): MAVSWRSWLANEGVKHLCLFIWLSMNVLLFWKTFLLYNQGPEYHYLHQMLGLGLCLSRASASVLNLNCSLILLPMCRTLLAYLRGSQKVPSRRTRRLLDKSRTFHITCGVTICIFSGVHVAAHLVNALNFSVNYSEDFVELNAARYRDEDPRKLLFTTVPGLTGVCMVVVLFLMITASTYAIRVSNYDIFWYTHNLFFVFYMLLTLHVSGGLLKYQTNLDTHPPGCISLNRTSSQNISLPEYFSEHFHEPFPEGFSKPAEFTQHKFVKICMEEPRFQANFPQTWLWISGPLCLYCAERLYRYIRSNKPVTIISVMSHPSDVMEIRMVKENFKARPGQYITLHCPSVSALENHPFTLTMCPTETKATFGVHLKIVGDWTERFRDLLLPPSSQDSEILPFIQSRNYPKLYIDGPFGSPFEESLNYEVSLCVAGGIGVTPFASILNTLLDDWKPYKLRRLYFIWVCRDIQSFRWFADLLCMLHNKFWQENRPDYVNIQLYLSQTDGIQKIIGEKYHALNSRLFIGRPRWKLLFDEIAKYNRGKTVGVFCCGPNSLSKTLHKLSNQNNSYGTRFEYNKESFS
Chain of NADPH oxidase 2 (Homo sapiens) (P04839 whole entry, looked up): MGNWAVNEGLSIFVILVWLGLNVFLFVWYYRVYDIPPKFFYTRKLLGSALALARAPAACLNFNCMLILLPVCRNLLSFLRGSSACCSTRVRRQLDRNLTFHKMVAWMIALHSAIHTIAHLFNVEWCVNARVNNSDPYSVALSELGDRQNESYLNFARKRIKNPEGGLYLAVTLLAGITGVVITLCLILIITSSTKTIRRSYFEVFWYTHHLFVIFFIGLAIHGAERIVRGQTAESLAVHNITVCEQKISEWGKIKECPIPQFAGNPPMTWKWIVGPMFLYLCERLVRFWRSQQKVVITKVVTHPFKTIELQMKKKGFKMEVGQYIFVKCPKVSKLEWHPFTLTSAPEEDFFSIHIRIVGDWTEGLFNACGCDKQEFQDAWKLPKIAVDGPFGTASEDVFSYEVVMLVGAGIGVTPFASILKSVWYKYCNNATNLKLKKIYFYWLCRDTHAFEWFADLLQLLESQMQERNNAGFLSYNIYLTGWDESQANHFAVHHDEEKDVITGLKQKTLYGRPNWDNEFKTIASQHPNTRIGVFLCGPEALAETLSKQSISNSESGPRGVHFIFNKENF
Chain of NADPH oxidase 5 (Homo sapiens) (Q96PH1 whole entry, looked up): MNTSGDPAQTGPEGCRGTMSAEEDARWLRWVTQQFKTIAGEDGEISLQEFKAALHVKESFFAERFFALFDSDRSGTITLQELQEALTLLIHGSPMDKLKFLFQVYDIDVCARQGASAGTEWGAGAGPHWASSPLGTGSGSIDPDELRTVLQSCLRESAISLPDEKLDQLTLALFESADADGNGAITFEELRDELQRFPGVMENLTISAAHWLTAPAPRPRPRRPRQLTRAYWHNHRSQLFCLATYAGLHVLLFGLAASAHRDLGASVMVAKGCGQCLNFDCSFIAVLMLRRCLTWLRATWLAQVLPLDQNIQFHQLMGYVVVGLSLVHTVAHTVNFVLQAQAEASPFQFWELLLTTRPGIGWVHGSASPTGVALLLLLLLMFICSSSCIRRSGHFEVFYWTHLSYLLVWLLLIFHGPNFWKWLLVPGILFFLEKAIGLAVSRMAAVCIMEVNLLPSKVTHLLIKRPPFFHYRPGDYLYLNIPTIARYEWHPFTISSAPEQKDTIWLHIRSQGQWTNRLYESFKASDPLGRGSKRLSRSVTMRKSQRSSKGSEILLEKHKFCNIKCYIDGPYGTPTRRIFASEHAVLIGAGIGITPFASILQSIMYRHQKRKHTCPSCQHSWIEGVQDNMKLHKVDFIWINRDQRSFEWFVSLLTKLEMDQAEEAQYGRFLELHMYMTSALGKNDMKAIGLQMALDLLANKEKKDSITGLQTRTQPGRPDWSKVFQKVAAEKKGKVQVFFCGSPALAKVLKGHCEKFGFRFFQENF

| SMILES | z-score [1] | composite z-score [2] | z-score [3] | z-score [4] | z-score [5] | z-score [6] | z-score [7] | z-score [8] | z-score [9] | z-score [10] | z-score [11] | z-score [12] | z-score [13] | z-score [14] | z-score [15] | z-score [16] | z-score [17] | z-score [18] | z-score [19] | z-score [20] |
| --- | --- | --- | --- | --- | --- | --- | --- | --- | --- | --- | --- | --- | --- | --- | --- | --- | --- | --- | --- | --- |
| C=CCN1C(=O)[C@]2(O[C@H](CCO)[C@@H]([Si](C)(C)c3ccc(OC)cc3)[C@@H]2C)c2cc(NC(=O)c3ccc(OC)cc3)ccc21 | -1.25 (inactive) | 0.0494 | 7.31 (inactive) | 2.69 (inactive) | -0.357 (inactive) | 1.3 (inactive) | -0.309 | -3.97 (inactive) | -0.48 (inactive) | 1.38 | -3.78 | -0.562 | -4.65 | -2.69 | -4.38 | -0.446 | 0.96 (inactive) | -0.953 | -2.2 | -3.7 (inactive) |
| Cc1ccc(N2C(=O)c3ccccc3[C@](C)(C(=O)NCc3ccccc3)[C@@H]2c2ccc(CO)cc2)nc1 | 0.465 (inactive) | 0.205 | 2.01 (inactive) | 0.161 (inactive) | 0.385 (inactive) | 0.305 (inactive) | 0.389 | 0.37 (inactive) | -1.75 (inactive) | -0.583 | 0.868 | 0.483 | 0.197 | -0.169 | -1.46 | 0.191 | -0.834 (inactive) | -0.494 | 1.46 | -0.0526 (inactive) |
| CCOC(=O)C[C@H]1[C@H](OC(=O)c2ccccc2-c2ccccc2)[C@@H](NC(=O)c2ccc3ccccc3n2)c2cc(OCCCO)ccc2N1C(=O)c1ccccc1 | -1.04 (inactive) | 0.0355 | 1.35 (inactive) | 0.496 (inactive) | 0.667 (inactive) | 0.305 (inactive) | -0.35 | 0.838 (inactive) | 1.23 (inactive) | 2.31 | 0.198 | 0.197 | 0.305 | -0.295 | -0.0468 | 0.549 | -0.178 (inactive) | -0.707 | 0.625 | 0.143 (inactive) |
| CC1CC/C=C\[C@H]2OC34C=CCN(C(C)(C)C)C(=O)[C@H]3N(C(CO)C(C)C)C(=O)[C@@H]4C2C(=O)O1 (stereo not given in full) | -0.281 (inactive) | -0.142 | 0.462 (inactive) | 0.451 (inactive) | 0.44 (inactive) | 0.404 (inactive) | -0.248 | 1.31 (inactive) | -0.568 (inactive) | 2.34 | 0.0643 | 0.385 | -0.554 | 1.61 | 0.136 | -0.976 | -0.295 (inactive) | -0.622 | -0.516 | -0.266 (inactive) |
| C=CCNC(=O)[C@@H]1[C@H]2C(=O)O[C@H](c3ccccc3)[C@H](c3ccccc3)N2[C@H](c2ccc(O)cc2)[C@@]12C(=O)Nc1ccc(C#CCC(C(=O)OC)C(=O)OC)cc12 | -0.482 (inactive) | -0.0544 | 5.99 (inactive) | 0.792 (inactive) | 2.3 (inactive) | 0.319 (inactive) | -0.45 | 1.97 (inactive) | 0.448 (inactive) | 1.25 | -0.399 | -0.937 | -0.6 | -3.31 | -4.52 | -1.76 | -0.271 (inactive) | -1.25 | -2.23 | -0.395 (inactive) |
| Cc1ccccc1C(O)C1C=CC2C(=O)NC(=O)C2N1Nc1ccc(Cl)cc1Cl (stereo not given) | -1.87 (inactive) | 0.219 | 1.81 (inactive) | 1.35 (inactive) | -1.11 (inactive) | 0.975 (inactive) | -0.649 | -0.254 (inactive) | -4.79 (inactive) | -2.02 | -0.235 | -0.636 | -0.245 | -2.93 | -1.58 | -2.8 | -0.879 (inactive) | -0.153 | 0.106 | -0.8 (inactive) |
| CCOC(=O)C[C@H]1[C@H](OC(=O)c2ccc(C(=O)c3ccccc3)cc2)[C@@H](NC(=O)CC(C)C)c2cc(OCCCO)ccc2N1C(=O)Cc1ccc(OC)cc1 | 0.23 (inactive) | 0.243 | 4.38 (inactive) | 0.351 (inactive) | -0.0495 (inactive) | 0.0625 (inactive) | -0.174 | -0.354 (inactive) | 0.528 (inactive) | 0.522 | -0.206 | -0.194 | -0.0232 | 0.467 | -0.679 | 1.88 | -0.689 (inactive) | 0.573 | 0.288 | 0.189 (inactive) |
| Nc1cc(Br)ccc1C(=O)O | 0.813 (inactive) | 0.139 | -0.319 (inactive) | 0.371 (inactive) | -0.611 (inactive) | 0.0089 (inactive) | 0.265 | 0.0525 (inactive) | -0.204 (inactive) | 0.142 | 1.51 | 0.679 | 0.264 | 1.29 | 0.804 | 0.799 | 0.55 (inactive) | 0.432 | 1.54 | 0.671 (inactive) |
| COC(=O)[C@@]1(Cc2ccc(F)cc2)[C@H]2c3cc(C(=O)N(C)C)n(Cc4c(CO)[nH]cc(C)c4=O)c3C[C@H]2CN1C(=O)c1ccccc1 | -1.35 (inactive) | 0.0752 | 0.756 (inactive) | 0.19 (inactive) | 0.865 (inactive) | 0.816 (inactive) | -0.122 | 0.31 (inactive) | -0.0408 (inactive) | -3.5 | -0.108 | 0.837 | -0.554 | -1.33 | -0.372 | -0.3 | -0.91 (inactive) | -0.00352 | -0.895 | -1.42 (inactive) |
